The source of these data is ChEMBL document CHEMBL3433997, “St. Jude Leishmania screening dataset” (2016).

Common to all, as to type: functional
Assay [1] deals with Solute carrier family 2, facilitated glucose transporter member 1 (Homo sapiens) (UniProt P11166). The assay is described as follows: ST_JUDE_LEISH: Cytotoxicity at 2uM final concentration against transgenic Leishmania Mexicana promastigotes LmGLUT1 that are glucose transport deficient and complemented with the human glucose transporter GLUT1. Activity is measured by DNA content using SYBR green in vitro.
Sequence of Solute carrier family 2, facilitated glucose transporter member 1 (Homo sapiens) (P11166 whole entry): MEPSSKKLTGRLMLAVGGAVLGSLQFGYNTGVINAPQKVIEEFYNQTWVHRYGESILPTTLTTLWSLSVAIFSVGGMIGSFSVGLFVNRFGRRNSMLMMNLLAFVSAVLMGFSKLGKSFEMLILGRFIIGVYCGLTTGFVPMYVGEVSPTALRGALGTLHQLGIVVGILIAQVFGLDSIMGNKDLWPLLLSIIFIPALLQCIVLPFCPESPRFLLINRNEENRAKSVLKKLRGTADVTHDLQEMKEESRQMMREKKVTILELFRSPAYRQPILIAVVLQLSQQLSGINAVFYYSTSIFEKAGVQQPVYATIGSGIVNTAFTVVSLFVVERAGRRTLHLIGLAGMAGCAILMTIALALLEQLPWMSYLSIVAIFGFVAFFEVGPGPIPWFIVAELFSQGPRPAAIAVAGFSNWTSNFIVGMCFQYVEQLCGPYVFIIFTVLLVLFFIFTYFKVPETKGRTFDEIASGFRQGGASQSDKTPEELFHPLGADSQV

The target in assay [2] is Hexose transporter 1 (Plasmodium falciparum) (UniProt O97467). Description: ST_JUDE_LEISH: Cytotoxicity at 2uM final concentration against transgenic Leishmania Mexicana promastigotes LmPfHT that are glucose transport deficient and complemented with the Plasmodium falciparum hexose transporter. Activity is measured by DNA content using SYBR green in vitro.
In assay [3] the target is Glucose transporter (Leishmania mexicana) (UniProt O61059). The assay is described as follows: ST_JUDE_LEISH: Cytotoxicity at 2uM final concentration against transgenic Leishmania Mexicana promastigotes LmGT2 that are glucose transport deficient and complemented with the L. Mexicana glucose transporter 2. Activity is measured by DNA content using SYBR green in vitro.

Take `NC(=O)C1CCN(Cc2cccc(-c3ccc(-c4nc5cc(C(F)(F)F)ccc5[nH]4)cc3)c2)CC1`: the inhibition in assay [1] was -1.36%; in assay [2], -1.5%; in assay [3], -2.94%.
In the same order, the values of `CS(=O)(=O)CCNCc1nc(-c2ccc3ncnc(Nc4ccc(OCc5cccc(F)c5)c(Cl)c4)c3c2)cs1` are 3.7%, 2.03% and -1.62%.
For `COc1ccc2ncc(F)c(CCN3CCC(CNCc4cccc5c4OCO5)CC3)c2n1` the same measures were 2.01%, 1.39% and 3.27%.
For `CN1CCN(CCCN(Cc2cccc(-c3cccc(CNCCc4ccccc4)c3)c2)C(=O)Nc2ccccc2)CC1` the same measures were 8.85%, 9.55% and 7.52%.
Turning to `COc1cc(-c2ccc3c(-c4ccc(C(=O)N5CCN(C)CC5)cc4)n[nH]c3n2)cc(OC)c1OC`, the inhibition in assay [1] was 0.99%; in assay [2] it was 1.78%; in assay [3], 5.3%.
With `Fc1ccc2[nH]c(-c3ccc(-c4ccc(CN5CCCCC5)cc4)cc3)nc2c1`, the inhibition in assay [1] amounted to 8.66%; in assay [2], 7.06%; in assay [3] it was 5.34%.
For the compound `CC(Sc1nnc(-c2cccs2)[nH]1)C(=O)c1c[nH]c2ccccc12` (stereo not given), the inhibition in assay [1] amounted to 0.9%; in assay [2], 1.35%; in assay [3], 0.63%.
In the same order, the values of `Cc1ccc(NC(=O)N2CCC(n3c(-c4ccccc4)nc4cccnc43)CC2)cc1F` are 6.53%, 7.11% and 5.43%.
For `Cc1cccc2nc(-c3cccc(-c4cccc(CN5CCN(c6ccncc6)CC5)c4)c3)[nH]c12`, the inhibition in assay [1] was 1.34%; in assay [2], 0.76%; in assay [3], 0.37%.
Regarding `CC(C)N1CCC(N(Cc2ccc(-c3ccc(C(F)(F)F)cc3)cc2)C(=O)Cn2c(CCc3cccc(F)c3F)cc(=O)c3cn(C)nc32)CC1`, the results for the inhibition in assay [1], in assay [2] and in assay [3] were 10.3%, 8.4% and 13%, respectively.
In the same order, the values of `COc1ccc(C)cc1NC(=O)CSc1nc2cccnc2n1C1CCCCC1` are 5.9%, 4.88% and 3.28%.
In the same order, the values of `Cc1ccc(NC(=O)c2ccc(NCCCN(C)Cc3ccccc3)c([N+](=O)[O-])c2)cc1F` are 8.67%, 3.73% and 2.68%.
In the same order, the values of `COc1ccc(C)c(Nc2ccnc(Nc3ccc(-c4cnc[nH]4)cc3)n2)c1` are 2.85%, 2.37% and 3.29%.
As for `CCN(CCCN1CCCCC1)c1cc(C)nc(Nc2cc(C)ccc2C)n1`, the figures for the inhibition in assay [1], in assay [2] and in assay [3] were -1.92%, 0.68% and -0.58%, respectively.
For `COc1cc(F)c2ncc(F)c([C@@H](O)CN3CCC(NCc4cc5c(cn4)OCCO5)CC3)c2c1` the same measures were 1.43%, 2.18% and 2.06%.
Turning to `CCn1ccc2c(N3CCCC3=O)cc(C(=O)N[C@@H](Cc3ccccc3)[C@H](O)CNC3CCCCC3)cc21`, the inhibition in assay [1] worked out at 4.2%; in assay [2], 7.08%; in assay [3], 0.18%.
For `CN(CCCCNC(=O)c1cc2ccccc2[nH]1)C1CC2(CCN(C(=O)OC(C)(C)C)CC2)c2ccccc21` (stereo not given) the same measures were -1.12%, -1.35% and -1.2%.
For `Fc1cccc(Nc2nc(NCc3ccc4ccsc4c3)nc(Nc3cccc(F)c3)n2)c1` the same measures were 19.2%, 18% and 10.6%.
For `O=C(Nc1ccc(-c2nc3ccccc3[nH]2)cc1)c1ccc(-c2cccc([N+](=O)[O-])c2)o1` the same measures were -1.84%, -0.42% and -3.21%.
Consider `CO/C(=C\C=C\c1cc2cc(Cl)c(Cl)cc2[nH]1)C(=O)NCCCN1CCN(c2cccc(OCC(=O)Nc3ccccc3)c2)CC1`, for which the values for the inhibition in assay [1], in assay [2] and in assay [3] were 8.53%, 8.92% and 5.76%, respectively.
With `CN(C(=O)/C=C/c1ccccc1F)C1CCN(CCCCCNC(=O)/C=C/c2ccc(Cl)c(Cl)c2)CC1`, the inhibition in assay [1] is 5.19%; in assay [2], 4.23%; in assay [3], 5.34%.
For `CCN(CC)CCOc1ccc(NC(=O)c2oc3ccccc3c2C=Cc2ccccc2)cc1` the same measures were 4.92%, -0.45% and 0.81%.
In the same order, the values of `Cc1cc(NCCC(=O)Nc2ccccc2)nc(NCCc2cccs2)n1` are 4.03%, 2.26% and -0.18%.
For `CCCC(C)Nc1nc(C)cc(N[C@@H](CC(C)C)C(=O)NCc2cccc(F)c2)n1` (stereo not given in full) the same measures were 4.43%, 5.69% and 3.7%.
For the compound `Cc1ccc(C(=O)Nc2ccc(Nc3ccnc4cc(-c5nccs5)ccc34)cc2O)cc1`, the inhibition worked out at 6.24% in assay [1], 3.22% in assay [2] and 1.89% in assay [3].
Consider `Cc1cc(N(C)CCN(C)C)nc(Nc2ccc(Br)cc2)n1`, for which the inhibition in assay [1] is -0.17%; in assay [2], 3.61%; in assay [3], 2.53%.
For `CC(C)CN1C(=O)C(c2ccc(F)c(F)c2)=C(O)C1c1ccccc1` (stereo not given) the same measures were 1.97%, 4.04% and -7.87%.
Take `Cc1cc(=NN=Cc2cccc(F)c2)c2cccc(C)c2[nH]1`: the figures for the inhibition in assay [1], in assay [2] and in assay [3] were 2.24%, 3.31% and 0.78%, respectively.
In the same order, the values of `COc1ccc2ncn(-c3ccc(C(N)=O)c(OCc4ccccc4C(F)(F)F)c3)c2c1` are -0.54%, -1.32% and -3.42%.
As to `Cc1cc(OCCCN2CCCCC2C)ccc1NC(=O)COc1ccc(Cl)cc1C(=O)c1cc(Cl)cc(C#N)c1` (stereo not given), the inhibition in assay [1] amounted to 74.2%; in assay [2], 78.3%; in assay [3], 58%.
For the compound `O=C(Cc1ccccc1)NC(CCN1CCC(NC(=O)c2ccc(Cl)cc2)CC1)c1ccc(Cl)c(Cl)c1` (stereo not given), the inhibition in assay [1] worked out at 2.22%; in assay [2] it was 0.27%; in assay [3], 1.02%.
Regarding `COc1ccc(C2CCN(CCCCNC(=O)c3ccc(NC(=O)c4ccc(Cl)cc4)cc3)CC2)c(OC)c1`, the inhibition is 6.64% in assay [1], 5.21% in assay [2] and 3.22% in assay [3].
For `COc1ccc(NC(=O)[C@H](Cc2ccccc2)Nc2cc(C)nc(NCCc3ccccc3)n2)cc1` the same measures were 5.74%, 6.29% and 5.16%.
For `Cn1ccnc1CNC(=O)c1ccc(-c2ccc(-c3nc4cc(C(F)(F)F)ccc4[nH]3)s2)cc1` the same measures were 4.17%, 3.3% and 2.03%.
In the same order, the values of `COc1cc(CNc2ncc(-c3ccsc3)c(-c3nccs3)n2)cc(OC)c1` are 1.79%, 1.49% and -0.78%.
